The structures appear in SMILES notation. Compounds without any hit were thinned out: in the full panel of roughly 83,000, 20% have a hit.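 Compound tested at a single concentration for 48 hours in 96-well plates; a percent growth value below 10 was scored as active.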 Active and inactive are the calls of the source.

In the first assay the test system is DU-145 prostate. The assay can be described thus: NCI-60 one-dose screen, 48 h (100 = growth as untreated, 0 = no growth, -100 = all killed). The note with it: 10 µM.
In the case of `COc1cc(/C=C/c2cc(/C=C/c3ccc(O)c(OC)c3)nc(N)n2)ccc1O`, the growth is 13% (inactive).
Still for that read-out and setting: next, `CC(=O)Oc1cc(OC(C)=O)c2ccccc2c1OC(C)=O`: 67% (inactive); `CCOc1ccccc1/C=N\N=C\c1ccccc1O`: 98.8% (inactive).

A further assay has as its system K-562 leukemia. The description is as above. The settings on record: 10 µM.
In the case of `COc1ccc(/C=C2\CCCC3=C2NC(N)=NC3c2ccc(OC)cc2)cc1` (stereo not given), the growth is 107% (inactive).
For the compound `CN(C)CCCOc1cccc(NC2=C(Cl)C(=O)C(Nc3cccc(OCCCN(C)C)c3)=C(Cl)C2=O)c1`, the growth is -29.7% (active).
On to `N#CC1=C(N)Oc2cc(N)ccc2C1c1cccnc1` (stereo not given), for which the growth was 83.3% (inactive).
On to `COc1cc(/C=C/c2cc(/C=C/c3ccc(O)c(OC)c3)n(C(=O)Nc3ccc(C)cc3)n2)ccc1O`, for which the growth is 2.29% (active).
As for `Cc1ccc(-n2nnnc2N)c(C)c1`, the growth is 115% (inactive).
For the compound `CCCCN(CCCC)C(=O)[C@H](CC)[C@@H]1CC[C@@H](C)[C@@H]([C@H](C)[C@@H](O)[C@@H](C)C(=O)[C@H](CC)C2O[C@]3(C=C[C@@H](O)[C@]4(CC[C@@](C)([C@H]5CC[C@](O)(CC)[C@H](C)O5)O4)O3)[C@H](C)C[C@@H]2C)O1` (stereo not given in full), the growth is 14.1% (inactive).
The same measure, in the same setting: the value for `COc1ccc2c(c1)C(=O)/C(=C/c1ccc([N+](=O)[O-])o1)O2` was -34.8% (active).
Regarding `Cc1ccc(S(=O)(=O)N(C)CCCCCC(=O)O)cc1`, the growth is 104% (inactive).
Turning to `NC1=NC(c2ccc(Cl)cc2)C2=C(N1)/C(=C/c1ccc(Cl)cc1)CCC2` (stereo not given), the growth was 43.5% (inactive).
Same read-out and setting: next, `S=C(NCc1ccccc1)NCc1ccccc1`: 98.7% (inactive); `COc1cc2cc(Oc3ccc(NC(=O)c4ccccc4)cc3)c(C)nc2cc1OC`: 88.1% (inactive); `Cc1c(Cl)cccc1NC(=O)CN1CCOCC1`: 91.6% (inactive).
For `C=CCN(CC=C)C(=O)[C@H](CC)[C@@H]1CC[C@@H](C)[C@@H]([C@H](C)[C@@H](O)[C@@H](C)C(=O)[C@H](CC)C2O[C@]3(C=CC(=O)[C@]4(CC[C@@](C)([C@H]5CC[C@](O)(CC)[C@H](C)O5)O4)O3)[C@H](C)C[C@@H]2C)O1` (stereo not given in full), the growth was 18.7% (inactive).
Take `CCN1CCN(CCC(=O)Nc2cccc(-n3cc(-c4ccncc4)c(-c4ccc(Cl)c(OC)c4)n3)c2)CC1`: the growth is -34% (active).
Turning to `Nc1ccn(Cc2nnc(CCC(=O)c3nc4ccccc4[nH]3)o2)c(=O)n1`, the growth was 79.8% (inactive).
Consider `Cc1ccc2nc(Cl)c(-c3nc4ccccc4o3)cc2c1`, for which the growth was 80.7% (inactive).
On the same count and under the same terms, next, `C/C=C/CSC(C)(C)C(=O)NC`: 110% (inactive); `COc1cc2c(Nc3ccc(S(N)(=O)=O)cc3)ncnc2c(OC)c1OC`: 97.8% (inactive).
For the compound `CC(=O)OC1C=CC(OC(C)=O)O1` (stereo not given), the growth is 91.1% (inactive).
`CC(=O)C1N=NCC1c1ccccc1` (stereo not given): the growth is 80.4% (inactive).
With `O=C(CN(C1CCCCC1)C1CCCCC1)Nc1ccc(S(=O)(=O)c2ccc(NC(=O)CN(C3CCCCC3)C3CCCCC3)cc2)cc1`, the growth was -29.8% (active).
For the compound `Cc1c[nH]c(=O)n(Cc2nnc(CCC(=O)c3nc4ccccc4[nH]3)o2)c1=O`, the growth is 10.4% (inactive).
For `O=C(CCn1cnc2c(cc(-c3ccccc3)n2-c2ccccc2)c1=O)Nc1ccc(F)cc1`, the growth was 67.3% (inactive).
Consider `CN(C)CCOc1cccc(NC2=C(Cl)C(=O)C(Nc3cccc(OCCN(C)C)c3)=C(Cl)C2=O)c1`, for which the growth was -30.7% (active).
For `CN1CCN(CCC(=O)Nc2cccc(-n3cc(-c4ccncc4)c(-c4ccc(Cl)c(O)c4)n3)c2)CC1`, the growth was 12.8% (inactive).
In the case of `CC(=O)Nc1ccc(CC[C@H]2CCC/C=C/[C@@H]3C[C@H](O)C[C@H]3[C@H](O)/C=C/C(=O)O2)cc1`, the growth was 15.3% (inactive).
With `CN(C)CCN(Cc1ccccc1)c1ccc2ccccc2n1`, the growth is 93.4% (inactive).
As to `C/C(=N\O)c1ccc(NC(=O)CSc2nnc(-c3ccccc3)n2-c2ccccc2)cc1`, the growth was 95.8% (inactive).
`CCC(CC)n1c(C)cc(=O)n1C(CC)CC`: the growth is 105% (inactive).
On the same count and under the same terms, the value for `CC[C@@H](C(=O)[C@H](C)[C@H](O)[C@@H](C)[C@H]1O[C@H]([C@@H](CC)C(=O)O)CC[C@H]1C)C1O[C@]2(C=C[C@@H](O)[C@]3(CC[C@@](C)([C@H]4CC[C@](O)(CC)[C@H](C)O4)O3)O2)[C@H](C)C[C@@H]1C` (stereo not given in full) was 6.72% (active); that for `O=C(O)c1cc([N+](=O)[O-])ccc1Oc1ccccc1` was 116% (inactive); that for `O=[N+]([O-])c1cccc(/C=N/NC(=S)NC23CC4CC(CC(C4)C2)C3)c1` was 89.2% (inactive).
